According to a collection of fitness landscapes (doi:10.1016/j.celrep.2020.107928):
In all, about 81,000 sequences were measured (“one-hybrid fitness for binding parS DNA”: median about -0.17, highest 2% from about 0.51 on). For the sample, the highest values were picked, then their nearest neighbours and some sequences at random.

B1: Caulobacter ParB omega fusion; a variant is named by its letters at X, in order, B8GW30 (parent)
chain: MESVVVGEPGMSEGRRGLGRGLSALLGEVDAAPAQAPGEQLGGSREAPIEILQRNPDQPRRTFREEDLEDLSNSIREKGVLQPILVRPSPDTAGEYQIVAGERAWRAAQRAGLKTVPIMVRELDDLAVLEIGIIENVQRADLNVLEEALSYKVLMEKFERTQENIAQTIGKSXSHVANXMRLLXLPDEVQSYLVSGELTAXHARAIAAAADPVALAKQIIEGGLSVRETEALARKAPNLSAGKSKGGRPPRVKDTDTQALESDLSSVLGLDVSIDHRGSTGTLTITYATLEQLDDLCNRLTRGI

Variants of: B1
Assay: one-hybrid fitness for binding parS DNA (scaled: cognate 1, non-cognate 0); higher = stronger binding
Details: with parS DNA site
Procedure, shortened: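 Bacterial one-hybrid selection in E. coli USO rpoZ- hisB- pyrF- with a HIS3 reporter carrying the site 19 bp from the promoter, screening Caulobacter ParB libraries with four specificity codons randomised (NNS). Cells grew 48 hours at 37°C on M9-minus-histidine plus 0.1 mM IPTG and 5 mM 3-AT. Plasmids before and after selection were Illumina-sequenced, three replicate libraries pooled, and variants under 10 reads dropped. Fitness is the log change in variant-to-wild-type read ratio, rescaled to cognate 1, non-cognate 0.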

one-hybrid fitness for binding parS DNA, 0.256:
RQYF
RICQ

one-hybrid fitness for binding parS DNA, 0.521:
RTWY
RWIC
RWWC

one-hybrid fitness for binding parS DNA, 1.04:
RCYG
RMCG

one-hybrid fitness for binding parS DNA, 0.733:
RWHC

one-hybrid fitness for binding parS DNA, 0.876:
RYYT

one-hybrid fitness for binding parS DNA, 0.927:
RCRG

one-hybrid fitness for binding parS DNA, 0.951:
RQQC

one-hybrid fitness for binding parS DNA, 0.264:
RYFM

one-hybrid fitness for binding parS DNA, 0.999:
RTCG

one-hybrid fitness for binding parS DNA, 0.213:
RYHH

one-hybrid fitness for binding parS DNA, 0.787:
RYWT

one-hybrid fitness for binding parS DNA, 0.355:
RTIN

one-hybrid fitness for binding parS DNA, 0.662:
RWYC

one-hybrid fitness for binding parS DNA, 0.221:
RTPY

one-hybrid fitness for binding parS DNA, 0.203:
RTID

one-hybrid fitness for binding parS DNA, 0.246:
VNDP

one-hybrid fitness for binding parS DNA, 0.869:
RHCC

one-hybrid fitness for binding parS DNA, 0.889:
RYHT

one-hybrid fitness for binding parS DNA, 0.316:
RTTM

one-hybrid fitness for binding parS DNA, 0.286:
RQWN

one-hybrid fitness for binding parS DNA, 0.878:
RHDC

one-hybrid fitness for binding parS DNA, 0.874:
RQCC

one-hybrid fitness for binding parS DNA, 0.223:
RWRH
RQEQ

one-hybrid fitness for binding parS DNA, 0.442:
RQLY

one-hybrid fitness for binding parS DNA, 0.829:
RQEC

one-hybrid fitness for binding parS DNA, 0.379:
RQEN

one-hybrid fitness for binding parS DNA, 0.916:
RQGC

one-hybrid fitness for binding parS DNA, 0.841:
RFFS

one-hybrid fitness for binding parS DNA, 0.512:
RAWY

one-hybrid fitness for binding parS DNA, 0.287:
RQGM

one-hybrid fitness for binding parS DNA, 0.934:
RHHC

one-hybrid fitness for binding parS DNA, 0.871:
RHNC

one-hybrid fitness for binding parS DNA, 0.946:
RQHC

one-hybrid fitness for binding parS DNA, 0.73:
RWQC

one-hybrid fitness for binding parS DNA, 0.928:
RHLC

one-hybrid fitness for binding parS DNA, 0.422:
RYQY
RSWY

one-hybrid fitness for binding parS DNA, 0.952:
RQLC

one-hybrid fitness for binding parS DNA, ≤ 0.2:
IADM
HDPK
FDHR
TTAR
QWPT
QFYR
VGKG
DTRA
ATYA
DTYA
NTRA
NWKG
RVDE
TNYG
PHTE
MVER
GAIS
VHEV
RDYG
RSRR
RPRG
RDRG
RPYG
EMQT
HGTT
LGRI
DCMT
VQTR
RYGK
RYYK
RYWP
RYCK
RYCQ
RYWD
TIPF
GWDS
DNAI
LTPR
DAHI
KFDS
TQIL
RYNQ
RYLP
RYNE
RYSQ
RYRF
RYRQ
DRTC
SSMT
KHMR
VHNS
QCGM
MVQC
PQQE
MRLA
PVER
RYDR
RYQQ
RYDF
RYHP
VVQF
QNYM
DLKH
LLYM
LLNS
QAGT
RTPD
PDAC
RPWY
IEES
IWRM
RRIW
VLVG
RWLK
RWHQ
RWIN
RWLM
RWGK
RWGN
CKVC
IMHG
QMQR
ATLN
RPRL
ASCK
TRPS
GPIF
WAKY
RWQQ
RWRD
RWQR
RWCK
RWSK
RWCD
ADHG
DYYC
LWRS
VTPY
PYRW
MYTG
RWYP
RWWM
RWYD
NWWC
GTFW
SPEV
GWNS
RHRQ
RHNP
RHSH
RHSD
RHRR
GRGR
PQPN
DESG
ATAA
TIDL
FQIS
YIVC
CDYG
TKDN
ASNP
RHCF
RHYR
RHLK
WTHL
QEVD
DTTH
VQAA
DVLS
THPF
RYAQ
VACC
TPLH
GCSG
IIPI
PYAK
IRPT
RQER
RQEK
RQED
RQEP
KSGF
HSSQ
MISR
TVTE
HTAD
AGDD
KANA
WSQY
NLNG
DWLT
RAFR
RAAP
KYLA
TKWY
KNQS
CSRV
ATTE
WMPS
CPLP
GALY
NGLG
RQGK
RQQQ
RQSQ
RQQK
RQHR
KYCL
AFDN
GKGS
WSNM
GTTW
ACNL
CRNF
SNIR
RQLQ
RQYR
RQCK
RQCQ
VAQC
FEDR
QQVS
VEHM
CAAW
APPF
YVRD
RQWD
CVQT
RFFP
RFFD
RFAD
RFAH
LQNH
TREM
DHQQ
STCC
RTCK
RDCG
RSCQ
RTCQ

one-hybrid fitness for binding parS DNA, 0.788:
RWSC

one-hybrid fitness for binding parS DNA, 0.325:
RQHM

one-hybrid fitness for binding parS DNA, 0.61:
RWGC

one-hybrid fitness for binding parS DNA, 0.813:
RTIT

one-hybrid fitness for binding parS DNA, 0.943:
RQRC

one-hybrid fitness for binding parS DNA, 0.968:
RQSC

one-hybrid fitness for binding parS DNA, 0.658:
RWLC

one-hybrid fitness for binding parS DNA, 0.978:
RAFG

one-hybrid fitness for binding parS DNA, 0.558:
RTPT

one-hybrid fitness for binding parS DNA, 0.389:
RMCN

one-hybrid fitness for binding parS DNA, 0.425:
RYAY

one-hybrid fitness for binding parS DNA, 0.819:
RYNT

one-hybrid fitness for binding parS DNA, 0.338:
RWSY

one-hybrid fitness for binding parS DNA, 0.879:
RHRC

one-hybrid fitness for binding parS DNA, 0.388:
RERG

one-hybrid fitness for binding parS DNA, 0.962:
RQES

one-hybrid fitness for binding parS DNA, 0.737:
RYRT

one-hybrid fitness for binding parS DNA, 0.428:
RHLY

one-hybrid fitness for binding parS DNA, 0.448:
RAAN

one-hybrid fitness for binding parS DNA, 0.719:
RQET

one-hybrid fitness for binding parS DNA, 0.504:
RQRY

one-hybrid fitness for binding parS DNA, 0.895:
RWRC

one-hybrid fitness for binding parS DNA, 0.862:
RYST

one-hybrid fitness for binding parS DNA, 0.492:
RICY

one-hybrid fitness for binding parS DNA, 0.281:
RQEH

one-hybrid fitness for binding parS DNA, 0.396:
RYLN

one-hybrid fitness for binding parS DNA, 0.371:
RHCY

one-hybrid fitness for binding parS DNA, 0.92:
RHYC

one-hybrid fitness for binding parS DNA, 0.499:
RAFY

one-hybrid fitness for binding parS DNA, 0.966:
RSCG

one-hybrid fitness for binding parS DNA, 0.606:
RTYA

one-hybrid fitness for binding parS DNA, 0.79:
RYDT

one-hybrid fitness for binding parS DNA, 0.266:
RHHM

one-hybrid fitness for binding parS DNA, 0.42:
RYGY

one-hybrid fitness for binding parS DNA, 0.976:
RFAS
RICG

one-hybrid fitness for binding parS DNA, 0.4:
RHHY

one-hybrid fitness for binding parS DNA, 0.797:
RQWC

one-hybrid fitness for binding parS DNA, 0.465:
RQSY

one-hybrid fitness for binding parS DNA, 0.911:
RYLT

one-hybrid fitness for binding parS DNA, 0.386:
RHNN

one-hybrid fitness for binding parS DNA, 0.513:
RCWY

one-hybrid fitness for binding parS DNA, 0.853:
RYGT
RYQT

one-hybrid fitness for binding parS DNA, 0.255:
RQEM

one-hybrid fitness for binding parS DNA, 0.254:
RHDM

one-hybrid fitness for binding parS DNA, 0.275:
RWHY

one-hybrid fitness for binding parS DNA, 1:
RAAG

one-hybrid fitness for binding parS DNA, 0.852:
RYCT

one-hybrid fitness for binding parS DNA, 0.43:
RYFY

one-hybrid fitness for binding parS DNA, 0.397:
RHDY

one-hybrid fitness for binding parS DNA, 0.337:
RWPC

one-hybrid fitness for binding parS DNA, 0.211:
RHYF

one-hybrid fitness for binding parS DNA, 0.924:
RHSC

one-hybrid fitness for binding parS DNA, 0.982:
RYAG

one-hybrid fitness for binding parS DNA, 0.247:
RQRF

one-hybrid fitness for binding parS DNA, 0.302:
RYSM

one-hybrid fitness for binding parS DNA, 0.22:
RYYF

one-hybrid fitness for binding parS DNA, 0.636:
RWCC

one-hybrid fitness for binding parS DNA, 0.932:
RYFG

one-hybrid fitness for binding parS DNA, 0.965:
RSRG

one-hybrid fitness for binding parS DNA, 0.794:
RTRA

one-hybrid fitness for binding parS DNA, 0.94:
RQYC

one-hybrid fitness for binding parS DNA, 0.89:
RQEG

one-hybrid fitness for binding parS DNA, 0.262:
RMCH
